Results published in PubChem BioAssay (NCI).
Values joined by “and” are separate entries in the source; they are usually repeats but may differ in a detail not shown here. Equal values may be shown once. This is part of a sample that, as a whole, favours compounds with a hit. Of some 79,000 tested, about 15% had one in any assay. Active and inactive are the calls of the source. Cut-off read from the data, not from the text of the source: active = growth inhibition above about 70%; inactive = the rest.

assay: NCI Yeast Anticancer Drug Screen. Data for the bub3 strain (AID 167); details: S. cerevisiae bub3 mutant strain, active compounds read high; at 50.0 µM unless noted
Outline: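 Growth of a checkpoint-deficient yeast mutant is measured after compound exposure. Values represent inhibition relative to vehicle.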

SMILES | growth inhibition
CC1=C(CCC(=O)O)C(=O)C(CCC(=O)O)C(C)(C)C1 (centres undefined) | 4.6% (inactive)
CC1=C2CC3=C(C)C(=O)O[C@H]3C[C@@H](C)[C@@H]2CC1 | 33.8% (inactive)
O=S(=O)(O)C(I)S(=O)(=O)O | -10.8% (inactive)
CC(C)(C1CCC([Si](C2CCCCC2)(C2CCCCC2)C2CCCCC2)CC1)[Si](C1CCCCC1)(C1CCCCC1)C1CCCCC1 (centres undefined) | 3.3% (inactive)
CCOP(=O)(OCC)/C(=C\n1c(=S)[nH]c2cc(C)ccc21)C(=O)OC | -2.5% (inactive)
O=C(/C=C/c1ccc(OCC(=O)N2CCN(c3ccccc3)CC2)cc1)c1ccccc1 | 16.7% (inactive)
CC1(C)N=C(N)N=C(N)N1c1ccc(N)cc1 | -21.4% (inactive)
Cc1cc2nc3c(C(OC4OC(CO)C(O)C(O)C4O)C(O)CO)nn(-c4ccc(F)cc4)c3nc2cc1C (centres undefined) | 3.45% (inactive)
CCCCCCCCCCCCCCCc1ccc(N)c(OC2OC(CO)C(O)C(O)C2O)c1 (centres undefined) | -5.6% (inactive) and 0.95% (inactive)
Cn1c2ccccc2c2nnc(NCCCO)nc21 | 25% (inactive)
C=CCSCc1ccccc1 | -2.15% (inactive)
Cc1ccccc1C(=O)C[n+]1ccccc1C | 4.1% (inactive)
CN1C(=O)CCC1c1nc2ccccc2[nH]1 (centres undefined) | 6.45% (inactive)
C(/C=N/NC1=NCCN1)=N\NC1=NCCN1 | 36.6% (inactive)

assay: NCI Yeast Anticancer Drug Screen. Data for the mlh1 rad18 strain (AID 175); details: S. cerevisiae mlh1 rad18 strain growth inhibition, active compounds read high; at 50.0 µM unless noted
Outline: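 Genetically defined yeast (DNA repair-deficient) exposed to compounds; growth inhibition determined relative to vehicle.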

SMILES | growth inhibition
COc1cc2c(cc1OCc1ccccc1)C(Cc1cc(Br)sc1Br)=NCC2 | 43.4% (inactive)
C=C(NC(=O)C(c1ccccc1)c1ccccc1)C(=O)O | 17.4% (inactive)
NC(=S)/N=C/C=C\c1ccccc1 | -7.7% (inactive)
COC(OC)C(C)=O | 5.35% (inactive)
Cc1[nH]n(-c2ccc(Cl)cc2)c(=O)c1N=Nc1cccc(C(F)(F)F)c1 | 2% (inactive)
NC(Cc1ccc2nc3c4ccccc4c(=O)cc-3oc2c1)C(=O)O (centres undefined) | -13.7% (inactive)
Cc1cccc[n+]1C | 4.05% (inactive)
Cc1ccc(-c2ccc(C)cc2C(=O)O)c(C(=O)O)c1 | -15.3% (inactive)
CC(=O)N1C(=O)CC23c4cccc([N+](=O)[O-])c4C(=O)N2CCCN13 (centres undefined) | 17.4% (inactive)
CCCCCCOc1ccccc1CO | 10.8% (inactive)
Cc1ccccc1C(=O)c1ccccc1C | -9.9% (inactive)
O=c1[nH]c(Br)nc2c(N3CCCCC3)c[nH]c12 | 11.6% (inactive)
COc1ccc(-c2cc(-c3ccco3)c(C#N)c(=O)[nH]2)cc1 | 27.3% (inactive)
[O-]c1nn(-c2ccccc2)n[n+]1-c1ccccc1 | -10% (inactive)
O=C(CCl)Nc1cc2ccccc2oc1=O | -1.85% (inactive)
CCOC(=O)c1ccc(NC(=O)Nc2cc(Cl)ccc2C)cc1 | 25.4% (inactive)
CCN(CC)Cc1cc(O)ccc1NCCCNc1ccnc2cc(Cl)ccc12 | 12.1% (inactive)
C/C(=N\NS(=O)(=O)c1ccc(C)cc1)c1cccs1 | 12.6% (inactive)
Nc1ccccc1[N+](=O)[O-] | -1.55% (inactive)
O=[N+]([O-])c1cccc(/C=C/c2ccnc3ccccc23)c1 | 4.15% (inactive)

SMILES | growth inhibition
CN1CCN(C2c3ccccc3OC(C)(C)C2O)CC1 (centres undefined) | 8.8% (inactive)
ClC(Cl)CN(Cc1ccccc1)c1ncc[nH]1 | 17.6% (inactive)
CCN(CC)CCNc1ccc2ncn3c4cc(=O)ccc4c(O)c1c23 | 4.3% (inactive)
Cc1cc[n+]2cc(-c3ccc(/C=N/N=C(N)N)cc3)n(C)c2c1 | 29.9% (inactive)
C[C@H]1CC[C@@H]2O[C@@]23C(=O)OC2OC(C)(C)[C@@H]([C@H]2O)[C@]13C | -10.9% (inactive)
CC(C)CNC(=O)c1ccccc1Cl | -11.1% (inactive)
CC1=C(CCC(=O)O)C(=O)C(CCC(=O)O)C(C)(C)C1 (centres undefined) | 8.15% (inactive)
CC1=C2CC3=C(C)C(=O)O[C@H]3C[C@@H](C)[C@@H]2CC1 | 2.45% (inactive)
O=S(=O)(O)C(I)S(=O)(=O)O | -20% (inactive)
CC(C)(C1CCC([Si](C2CCCCC2)(C2CCCCC2)C2CCCCC2)CC1)[Si](C1CCCCC1)(C1CCCCC1)C1CCCCC1 (centres undefined) | -1.95% (inactive)
CCOP(=O)(OCC)/C(=C\n1c(=S)[nH]c2cc(C)ccc21)C(=O)OC | 31.3% (inactive)
O=C(/C=C/c1ccc(OCC(=O)N2CCN(c3ccccc3)CC2)cc1)c1ccccc1 | 10.7% (inactive)
CC1(C)N=C(N)N=C(N)N1c1ccc(N)cc1 | 7.8% (inactive)
Cc1cc2nc3c(C(OC4OC(CO)C(O)C(O)C4O)C(O)CO)nn(-c4ccc(F)cc4)c3nc2cc1C (centres undefined) | 1% (inactive)
CCCCCCCCCCCCCCCc1ccc(N)c(OC2OC(CO)C(O)C(O)C2O)c1 (centres undefined) | 18.1% (inactive) and -0.4% (inactive)
Cn1c2ccccc2c2nnc(NCCCO)nc21 | 11.2% (inactive)
C=CCSCc1ccccc1 | 19.7% (inactive)
Cc1ccccc1C(=O)C[n+]1ccccc1C | 8.3% (inactive)
CN1C(=O)CCC1c1nc2ccccc2[nH]1 (centres undefined) | 20.4% (inactive)
C(/C=N/NC1=NCCN1)=N\NC1=NCCN1 | 41.5% (inactive)
